# Several values for one entry are separate records, joined by “and”; a condition that tells them apart may be missing. Equal values may be shown once. Results filed as inconclusive are left out. Entries that show only a call come without a potency. A structure can be active in one record and inactive in another. Activity calls are given as the source filed them. Unless noted, the call rests on the fitted dose curve; in most records, active means well fitted curve in the direction sought with a large enough effect in the repeat runs; inconclusive means weak or mixed curves; inactive means no such curve, though single readings can be large; an effect the other way counts as inactive or inconclusive.
# Assays:
# [1] = target: Acetylcholinesterase (Homo sapiens) (UniProt P22303); test: Acetylcholinesterase (AChE) small molecule antagonists: enzyme-based qHTS assay (AID 1347397; calls by dose curve; further: nearly all actives have a fitted effect of over 55% in size); conditions: Potency: AChE enzyme activity inhibition
# Method in brief: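 Recombinant human AChE, dispensed at 50 mU/mL, was preincubated with Tox21 10K compounds or DMSO vehicle for 30 min at room temperature. DTNB plus acetylthiocholine was then added, and thiocholine was measured colorimetrically after a further 10 min.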
# [2] = target: Acetylcholinesterase (Homo sapiens) (UniProt P22303); test: Acetylcholinesterase (AChE) small molecule antagonists: fluorescence cell-based qHTS assay (AID 1347398; calls by dose curve; further: nearly all actives have a fitted effect of over 50% in size); conditions: Potency: AChE activity
# Method in brief: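 Human SH-SY5Y cells were plated overnight at 37 C, exposed to compound for 30 min at 37 C, 5% CO2, then given acetylthiocholine plus Thiolite Green for 40 min at room temperature; thiocholine fluorescence (Ex/Em 490/520 nm) reports endogenous AChE activity.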
# [3] = target: Acetylcholinesterase (Homo sapiens) (UniProt P22303); test: Acetylcholinesterase (AChE) small molecule antagonists: enzyme-based qHTS assay with human liver microsomes (AID 1347399; calls by dose curve; further: nearly all actives have a fitted effect of over 60% in size); conditions: Potency: qHTS inhibition
# Method in brief: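 Recombinant human AChE (50 mU/mL in the enzyme mix) and human liver microsomes (0.25 mg/mL final) were preincubated with compound and NADPH (0.25 mg/mL final) for 30 min at 37 C. Acetylthiocholine/DTNB was then added; thiocholine was read colorimetrically after 10 min at room temperature.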
# [4] = target: Cytochrome P450 2D6 (Homo sapiens) (UniProt P10635); test: Cytochrome P450 Family 2 Subfamily D Member 6 (CYP2D6) small molecule antagonists: luciferase reporter qHTS assay (AID 1671196); further: nearly all actives have a fitted effect of over 50% in size; on activity change, negative = inhibition: series mostly up to about 120 µM
# Method in brief: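 Read-out is luminescence from luciferin formed by CYP2D6 turnover of a proluciferin substrate, recorded as relative luminescence units. Reactions ran 1 h at room temperature after NADPH regeneration solution was added.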
# [5] = target: Cytochrome P450 2C19 (Homo sapiens) (UniProt P33261); test: Cytochrome P450 Family 2 Subfamily C Member 19 (CYP2C19) small molecule antagonists: luciferase reporter qHTS assay (AID 1671197); further: nearly all actives have a fitted effect of over 65% in size; on activity change, negative = inhibition: series mostly up to about 120 µM
# Method in brief: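 Enzyme-substrate mix with proluciferin substrate (P450-Glo CYP2C19 system) preincubated with compounds 10 min at room temperature; NADPH regeneration solution added, 37C for 1 h; detection reagent stops reaction, luminescence read after 20 min. Ketoconazole positive control.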
# [6] = target: Cytochrome P450 2C9 (Homo sapiens) (UniProt P11712); test: Cytochrome P450 Family 2 Subfamily C Member 9 (CYP2C9) small molecule antagonists: luciferase reporter qHTS assay (AID 1671198); further: nearly all actives have a fitted effect of over 50% in size; on activity change, negative = inhibition: series mostly up to about 120 µM
# Method in brief: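 CYP2C9 activity was measured with a P450-Glo proluciferin substrate. Enzyme–substrate mix was held with compound for 10 min at room temperature, then NADPH regeneration solution was added for 1 h at 37C. Luciferin product was read as luminescence.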
# [7] = target: Voltage-gated inwardly rectifying potassium channel KCNH2 (Homo sapiens) (UniProt Q12809); test: Human Ether-a-go-go-Related Gene (hERG) channel small molecule antagonists: fluorescence cell-based qHTS assay (AID 1671200); further: nearly all actives have a fitted effect of over 50% in size;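 on activity change, negative = inhibition: hERG-expressing U2OS cells given a thallium stimulus after FluxOR II dye loading; series mostly up to about 77 µM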
# Method in brief: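 hERG-U2OS cells plated overnight at 37 C, loaded with FluxOR II dye 1 h at RT in dark; after 10 min, thallium stimulus added. Fluorescence (480/540 nm) read kinetically for 2 min at 1 s intervals.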
# [8] = target: Cytochrome P450 3A4 (Homo sapiens) (UniProt P08684); test: Cytochrome P450 Family 3 Subfamily A Member 4 (CYP3A4) small molecule antagonists: luciferase reporter qHTS assay (AID 1671201); further: nearly all actives have a fitted effect of over 50% in size; on activity change, negative = inhibition: series mostly up to about 120 µM
# Method in brief: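 P450-Glo CYP3A4 luminescent assay: compounds preincubated 10 min at room temperature with enzyme and proluciferin substrate, NADPH regeneration added, 1 h room-temperature reaction, stopped with luciferin detection reagent; luminescence read after 20 min. Ketoconazole positive control.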
# [9] = target: Cytochrome P450 1A2 (Homo sapiens) (UniProt P05177); test: Cytochrome P450 Family 1 Subfamily A Member 2 (CYP1A2) small molecule antagonists: luciferase reporter qHTS assay (AID 1671199); further: nearly all actives have a fitted effect of over 50% in size; on activity change, negative = inhibition: series mostly up to about 120 µM
# Method in brief: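 P450-Glo CYP1A2, 1536-well qHTS: enzyme/proluciferin substrate + cpd (DMSO), 10 min RT; NADPH regen, 1 h RT; detection reagent, 20 min; luminescence, RLU.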
# Potency means the concentration at half of the fitted maximal effect.
# Chain of Cytochrome P450 2D6 (Homo sapiens) (P10635 whole entry, looked up): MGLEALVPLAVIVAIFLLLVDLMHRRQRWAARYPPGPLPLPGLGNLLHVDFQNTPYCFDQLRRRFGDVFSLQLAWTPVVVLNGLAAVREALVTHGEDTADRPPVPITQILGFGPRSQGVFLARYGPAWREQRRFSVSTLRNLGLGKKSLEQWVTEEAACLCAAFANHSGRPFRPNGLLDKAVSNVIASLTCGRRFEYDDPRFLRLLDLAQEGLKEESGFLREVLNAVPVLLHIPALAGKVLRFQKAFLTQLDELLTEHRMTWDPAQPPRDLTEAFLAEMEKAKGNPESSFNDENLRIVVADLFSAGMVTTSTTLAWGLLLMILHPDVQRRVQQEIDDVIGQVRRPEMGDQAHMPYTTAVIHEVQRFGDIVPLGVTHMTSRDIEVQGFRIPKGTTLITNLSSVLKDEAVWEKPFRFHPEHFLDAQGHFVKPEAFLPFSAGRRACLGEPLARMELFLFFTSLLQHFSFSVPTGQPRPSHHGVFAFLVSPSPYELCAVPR
# Chain of Cytochrome P450 1A2 (Homo sapiens) (P05177 whole entry, looked up): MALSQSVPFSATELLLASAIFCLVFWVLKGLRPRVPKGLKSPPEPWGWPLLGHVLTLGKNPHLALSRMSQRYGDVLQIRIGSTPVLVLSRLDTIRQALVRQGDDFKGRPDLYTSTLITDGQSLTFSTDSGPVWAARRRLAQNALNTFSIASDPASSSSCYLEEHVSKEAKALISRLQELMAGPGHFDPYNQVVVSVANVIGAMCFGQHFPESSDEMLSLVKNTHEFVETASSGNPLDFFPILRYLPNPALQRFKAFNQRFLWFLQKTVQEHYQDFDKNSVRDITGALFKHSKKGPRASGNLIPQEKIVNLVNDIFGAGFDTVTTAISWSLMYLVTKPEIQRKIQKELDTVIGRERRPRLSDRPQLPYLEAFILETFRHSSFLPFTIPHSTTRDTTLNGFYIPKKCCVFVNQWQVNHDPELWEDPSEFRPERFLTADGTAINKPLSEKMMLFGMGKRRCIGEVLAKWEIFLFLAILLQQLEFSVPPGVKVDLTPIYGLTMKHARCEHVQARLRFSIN
# Chain of Cytochrome P450 3A4 (Homo sapiens) (P08684 whole entry, looked up): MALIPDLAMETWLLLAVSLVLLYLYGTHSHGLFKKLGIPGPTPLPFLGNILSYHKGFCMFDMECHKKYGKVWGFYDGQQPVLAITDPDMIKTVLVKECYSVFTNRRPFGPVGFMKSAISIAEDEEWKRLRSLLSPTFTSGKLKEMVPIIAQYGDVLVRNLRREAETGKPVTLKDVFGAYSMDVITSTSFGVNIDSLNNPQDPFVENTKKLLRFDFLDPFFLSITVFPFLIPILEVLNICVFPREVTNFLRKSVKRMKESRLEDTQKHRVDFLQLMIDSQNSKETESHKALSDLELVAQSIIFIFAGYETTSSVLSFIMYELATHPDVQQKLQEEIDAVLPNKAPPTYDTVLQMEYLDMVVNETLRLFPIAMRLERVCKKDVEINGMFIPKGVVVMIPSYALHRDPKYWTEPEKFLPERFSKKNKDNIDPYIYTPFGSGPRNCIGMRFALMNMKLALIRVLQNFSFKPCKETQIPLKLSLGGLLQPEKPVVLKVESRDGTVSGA
# Chain of Voltage-gated inwardly rectifying potassium channel KCNH2 (Homo sapiens) (Q12809 whole entry, looked up): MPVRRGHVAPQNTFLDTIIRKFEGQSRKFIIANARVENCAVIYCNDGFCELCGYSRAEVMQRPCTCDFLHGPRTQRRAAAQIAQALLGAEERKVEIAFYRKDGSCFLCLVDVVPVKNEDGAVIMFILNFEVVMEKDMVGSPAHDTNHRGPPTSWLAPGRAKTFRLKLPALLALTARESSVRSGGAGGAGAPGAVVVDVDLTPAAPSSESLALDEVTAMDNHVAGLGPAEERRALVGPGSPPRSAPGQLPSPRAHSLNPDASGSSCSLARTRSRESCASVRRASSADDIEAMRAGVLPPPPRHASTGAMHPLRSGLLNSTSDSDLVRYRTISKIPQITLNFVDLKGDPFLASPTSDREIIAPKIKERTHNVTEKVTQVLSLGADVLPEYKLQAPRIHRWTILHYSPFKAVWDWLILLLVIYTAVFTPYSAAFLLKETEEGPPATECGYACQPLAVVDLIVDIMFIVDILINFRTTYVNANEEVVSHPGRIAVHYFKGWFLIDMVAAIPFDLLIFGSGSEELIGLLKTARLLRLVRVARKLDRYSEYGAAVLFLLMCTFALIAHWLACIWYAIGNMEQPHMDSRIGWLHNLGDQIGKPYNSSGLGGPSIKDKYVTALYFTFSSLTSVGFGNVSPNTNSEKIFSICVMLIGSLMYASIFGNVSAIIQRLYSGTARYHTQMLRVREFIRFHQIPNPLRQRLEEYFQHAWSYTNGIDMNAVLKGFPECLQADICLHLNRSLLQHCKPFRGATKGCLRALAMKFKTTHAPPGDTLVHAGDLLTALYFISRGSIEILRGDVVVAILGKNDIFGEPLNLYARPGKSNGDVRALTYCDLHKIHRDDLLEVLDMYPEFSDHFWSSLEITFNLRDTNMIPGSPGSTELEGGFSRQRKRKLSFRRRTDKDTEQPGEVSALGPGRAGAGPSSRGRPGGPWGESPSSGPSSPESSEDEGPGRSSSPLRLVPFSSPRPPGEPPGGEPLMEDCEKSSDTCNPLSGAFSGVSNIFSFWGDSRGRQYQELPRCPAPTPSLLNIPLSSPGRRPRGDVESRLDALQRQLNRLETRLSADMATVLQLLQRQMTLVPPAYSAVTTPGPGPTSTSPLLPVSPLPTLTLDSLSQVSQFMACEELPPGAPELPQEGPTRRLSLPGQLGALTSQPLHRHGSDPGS
# Chain of Acetylcholinesterase (Homo sapiens) (P22303 whole entry, looked up): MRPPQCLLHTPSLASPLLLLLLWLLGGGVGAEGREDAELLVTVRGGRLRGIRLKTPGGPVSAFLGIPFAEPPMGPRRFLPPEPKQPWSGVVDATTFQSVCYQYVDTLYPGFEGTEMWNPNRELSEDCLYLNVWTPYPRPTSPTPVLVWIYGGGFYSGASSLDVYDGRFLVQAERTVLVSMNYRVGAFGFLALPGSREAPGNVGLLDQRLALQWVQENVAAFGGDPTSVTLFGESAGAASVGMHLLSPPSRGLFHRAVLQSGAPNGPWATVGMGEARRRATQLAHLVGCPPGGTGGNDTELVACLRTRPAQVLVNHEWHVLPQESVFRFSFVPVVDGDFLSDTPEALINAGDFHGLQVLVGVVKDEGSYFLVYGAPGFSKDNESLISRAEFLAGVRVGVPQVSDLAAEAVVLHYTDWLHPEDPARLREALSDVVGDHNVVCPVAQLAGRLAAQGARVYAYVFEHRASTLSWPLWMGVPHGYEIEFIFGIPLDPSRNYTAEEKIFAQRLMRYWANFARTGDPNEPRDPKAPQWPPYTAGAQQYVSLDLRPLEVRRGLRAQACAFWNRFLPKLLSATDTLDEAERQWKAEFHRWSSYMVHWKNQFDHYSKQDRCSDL
# Chain of Cytochrome P450 2C19 (Homo sapiens) (P33261 whole entry, looked up): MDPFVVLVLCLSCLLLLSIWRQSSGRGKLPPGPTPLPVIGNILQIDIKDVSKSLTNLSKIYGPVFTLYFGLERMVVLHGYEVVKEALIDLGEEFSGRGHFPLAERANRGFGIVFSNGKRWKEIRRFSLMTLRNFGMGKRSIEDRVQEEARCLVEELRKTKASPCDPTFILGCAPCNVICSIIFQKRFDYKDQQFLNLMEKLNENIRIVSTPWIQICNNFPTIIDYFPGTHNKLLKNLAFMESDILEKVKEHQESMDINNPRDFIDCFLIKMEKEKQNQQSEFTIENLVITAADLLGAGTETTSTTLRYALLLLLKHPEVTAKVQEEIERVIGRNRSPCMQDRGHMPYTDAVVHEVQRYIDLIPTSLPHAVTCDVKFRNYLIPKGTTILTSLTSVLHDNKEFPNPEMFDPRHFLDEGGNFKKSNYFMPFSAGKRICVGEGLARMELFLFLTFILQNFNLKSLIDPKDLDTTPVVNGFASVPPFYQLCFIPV
# Chain of Cytochrome P450 2C9 (Homo sapiens) (P11712 whole entry, looked up): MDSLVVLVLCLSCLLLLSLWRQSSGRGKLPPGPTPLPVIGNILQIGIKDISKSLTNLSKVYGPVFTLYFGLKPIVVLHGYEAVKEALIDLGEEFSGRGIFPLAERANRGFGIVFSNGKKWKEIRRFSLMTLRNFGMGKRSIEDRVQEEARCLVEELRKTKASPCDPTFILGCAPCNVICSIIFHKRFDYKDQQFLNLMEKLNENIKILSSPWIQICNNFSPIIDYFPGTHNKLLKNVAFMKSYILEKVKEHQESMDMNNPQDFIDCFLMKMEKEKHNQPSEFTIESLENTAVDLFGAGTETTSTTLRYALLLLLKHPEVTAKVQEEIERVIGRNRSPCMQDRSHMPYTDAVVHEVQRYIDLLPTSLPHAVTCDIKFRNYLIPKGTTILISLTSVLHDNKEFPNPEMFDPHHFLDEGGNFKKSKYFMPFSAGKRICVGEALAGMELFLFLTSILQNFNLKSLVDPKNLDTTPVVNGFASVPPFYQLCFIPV
SMILES,Potency [1],Potency [2],Potency [3],Potency [4],Potency [5],Potency [6],Potency [7],Potency [8],Potency [9],"activity change, negative = inhibition [1]","activity change, negative = inhibition [2]","activity change, negative = inhibition [3]","activity change, negative = inhibition [9]","activity change, negative = inhibition [8]"
O=[N+]([O-])c1ccc(CCl)cc1,inactive,inactive,inactive,inactive,inactive,inactive,inactive,inactive,–,–,–,–,–,–
COC(=O)N(OC)c1ccccc1COc1ccn(-c2ccc(Cl)cc2)n1,inactive,inactive,inactive,22.4 µM (active),0.283 µM (active),7.1 µM (active),–,inactive,1.12 µM (active),–,–,–,–,–
CN(C)CCc1c[nH]c2ccccc12,inactive,inactive,inactive,39.6 µM (active),inactive,inactive,inactive,inactive,inactive,–,–,–,–,–
O=C(NC(=O)c1ccccc1Cl)Nc1ccc(OC(F)(F)F)cc1,inactive,inactive,inactive,inactive,inactive,inactive,inactive,inactive,–,–,–,–,–,–
C=C(C)C(=O)[O][Sn]([CH2]CCC)([CH2]CCC)[CH2]CCC,inactive,inactive,inactive,2.24 µM (active),0.71 µM (active),11.2 µM (active),4.9 µM (active),22.4 µM (active),–,–,–,–,–,–
CSC(=O)c1c(C(F)F)nc(C(F)(F)F)c(C(=O)SC)c1CC(C)C,inactive,inactive,inactive,inactive,3.15 µM (active),9.97 µM (active),–,6.29 µM (active),3.15 µM (active),–,–,–,–,–
ClSC(Cl)(Cl)Cl,inactive,inactive,inactive,10.1 µM (active),inactive,31.8 µM (active),inactive,–,–,–,–,–,–,–
Brc1ccc(Oc2ccc(Br)cc2Br)c(Br)c1,inactive,inactive,inactive,inactive,0.142 µM (active),12.6 µM (active),inactive,inactive,12.6 µM (active),–,–,–,–,–
c1ccc(N=NNc2ccccc2)cc1,inactive,inactive,inactive,65.4 µM (active) and 63.3 µM (active),23.2 µM (active) and 50.2 µM (active),26 µM (active) and 31.7 µM (active),–,26 µM (active),13.1 µM (active) and 15.9 µM (active),–,–,–,–,–
[O-][Cl+3]([O-])([O-])O,inactive,inactive,inactive,inactive,inactive,inactive,inactive,inactive,inactive,–,–,–,–,–
CCCCC(CC)COC(=O)OOC(C)(C)C (centres undefined),inactive,inactive,inactive,inactive,inactive,inactive,inactive,inactive,–,–,–,–,–,–
C#CCO,inactive,inactive,inactive,inactive,inactive,inactive,inactive,inactive,–,–,–,–,–,–
Cc1ccc(C)c2ccccc12,inactive,inactive,inactive,inactive,inactive,inactive,inactive,inactive,inactive,–,–,–,–,–
CCO/N=C(\CC)C1=C(O)CC(c2c(C)cc(C)cc2C)CC1=O (centres undefined),inactive,inactive,inactive,27.5 µM (active),5.03 µM (active),7.31 µM (active),inactive,inactive,–,–,–,–,–,–
CC(C)Br,inactive,inactive,inactive,inactive,35.7 µM (active),40 µM (active),inactive,inactive,–,–,–,–,–,–
CNC(=O)Oc1cc(C)cc(C(C)C)c1,0.399 µM (active),0.178 µM (active),5.03 µM (active),39.9 µM (active),20 µM (active),inactive,inactive,inactive,20 µM (active),–,–,–,–,–
CN(C)C(=S)SSC(=S)N(C)C,inactive,35.1 µM (active) and 39.9 µM (active) and 21.9 µM (active),inactive,89.4 µM (active) and inactive,7 µM (active) and 6.33 µM (active) and 3.09 µM (active),9.89 µM (active) and 6.33 µM (active) and 2.19 µM (active),43 µM (active) and 49 µM (active),39.4 µM (active),3.94 µM (active) and 4.48 µM (active) and 2.75 µM (active),–,–,–,–,–
Oc1cccc(Cl)c1Cl,inactive,inactive,inactive,56.6 µM (active),80 µM (active),inactive,inactive,inactive,35.7 µM (active),–,–,–,–,–
CCC1(CC)C(=O)N=C(O)NC1=O,inactive,inactive,inactive,inactive,inactive,inactive,inactive,inactive,inactive,–,–,–,–,–
CC1CCCC1,inactive,inactive,inactive,inactive,17.6 µM (active),8.8 µM (active),inactive,27.8 µM (active),39.3 µM (active),–,–,–,–,–
CN(C)c1ccc(N)cc1,61.8 µM (active),11 µM (active),inactive,24.6 µM (active),7.78 µM (active),31 µM (active),–,19.5 µM (active),12.3 µM (active),–,–,–,–,–
Oc1ccc([C@H]2CNCc3c2ccc(O)c3O)cc1O,inactive,30.9 µM (active),inactive,34.7 µM (active),38.9 µM (active),13.8 µM (active),inactive,inactive,inactive,–,–,–,–,–

SMILES,Potency [1],Potency [2],Potency [3],Potency [4],Potency [5],Potency [6],Potency [7],Potency [8],Potency [9],"activity change, negative = inhibition [1]","activity change, negative = inhibition [2]","activity change, negative = inhibition [3]","activity change, negative = inhibition [9]","activity change, negative = inhibition [8]"
Nc1ccc(Cl)cc1C(=O)c1ccccc1F,inactive,inactive,inactive,inactive,11 µM (active),17.4 µM (active),inactive,inactive,15.5 µM (active),–,–,–,–,–
COc1nc(C)nc(NC(=O)NS(=O)(=O)c2ccccc2Cl)n1,inactive,inactive,inactive,inactive,inactive,inactive,inactive,inactive,–,–,–,–,–,–
Cc1cc2c3c(c1)C(c1ccccc1)=N[C@@H](NC(=O)c1ccncc1)C(=O)N3CC2,inactive,inactive,inactive,39.9 µM (active),25.2 µM (active),31.7 µM (active),–,1.12 µM (active),–,–,–,–,–,–
COC(=O)C(C)N(C(=O)c1ccco1)c1c(C)cccc1C (centres undefined),inactive,inactive,inactive,inactive,11.2 µM (active),31.7 µM (active),inactive,inactive,–,–,–,–,–,–
CN1C2CCC(C)(C)C1CC(OC(=O)C(O)(c1cccs1)c1cccs1)C2 (centres undefined),inactive,inactive,inactive,15.5 µM (active),inactive,inactive,–,0.219 µM (active),inactive,–,–,–,–,–
COc1c2c(cc3c1OCO3)CCN(C)C2,inactive,inactive,inactive,4.36 µM (active),inactive,inactive,inactive,inactive,–,–,–,–,–,–
C=CC(=C)C,inactive,inactive,inactive,inactive,inactive,inactive,inactive,inactive,inactive,–,–,–,–,–
c1ccc(Nc2ccc(Nc3ccccc3)cc2)cc1,inactive,inactive,inactive,39.8 µM (active),12.6 µM (active),11.2 µM (active),38.7 µM (active),39.8 µM (active),31.6 µM (active),–,–,–,–,–
CC[N+]1(CC)CCC(OC(=O)C(O)(c2ccccc2)c2ccccc2)C1 (centres undefined),inactive,inactive,inactive,8.71 µM (active),inactive,inactive,inactive,inactive,–,–,–,–,–,–
COC(=O)/C=C(\C)OP(=O)(OC)OC,3.56 µM (active),1 µM (active),17.8 µM (active),31.7 µM (active),71 µM (active),inactive,inactive,inactive,inactive,–,–,–,–,–
Oc1cc(Cl)cc(Cl)c1,inactive,inactive,inactive,71.7 µM (active),inactive,–,inactive,–,32 µM (active),–,–,–,–,–
C=CC(=O)[O][Sn]([CH2]CCC)([CH2]CCC)[CH2]CCC,inactive,inactive,inactive,1.26 µM (active),0.894 µM (active),12.6 µM (active),6.16 µM (active),25.2 µM (active),–,–,–,–,–,–
Cc1ccc2cc3c(ccc4ccccc43)c3c2c1CC3,inactive,inactive,inactive,inactive,40 µM (active),–,inactive,–,0.449 µM (active),–,–,–,–,–
O=S(=O)(NS(=O)(=O)C(F)(F)F)C(F)(F)F,inactive,inactive,inactive,0.447 µM (active),39.8 µM (active),–,38.8 µM (active),–,44.7 µM (active),–,–,–,–,–
CCC[CH2][Sn]([CH2]CCC)([CH2]CCC)[O][Sn]([CH2]CCC)([CH2]CCC)[CH2]CCC,–,–,–,0.155 µM (active),0.981 µM (active),–,1.7 µM (active),–,–,-1.88% [at 10.5 µM] (inactive),2.81% [at 10.5 µM] (inactive),0.495% [at 10.5 µM] (inactive),-6.75% [at 10.5 µM] (inactive),-17.7% [at 10.5 µM] (inactive)
CC(=O)[O][Sn]([c]1ccccc1)([c]1ccccc1)[c]1ccccc1,inactive,inactive,inactive,0.2 µM (active),5.03 µM (active),–,1.1 µM (active),12.6 µM (active),–,–,–,–,–,–
N#Cc1ccc(N(CC(N)=O)CC(F)(F)F)cc1C(F)(F)F,inactive,inactive,inactive,31.7 µM (active),79.6 µM (active),–,inactive,–,39.9 µM (active),–,–,–,–,–
N#CC(C#N)=NNc1cccc(Cl)c1,inactive,inactive,inactive,63.3 µM (active),79.6 µM (active),–,–,11.2 µM (active),8.94 µM (active),–,–,–,–,–
O=c1c2ccccc2c(=O)c2c1cc(Cl)c1[nH]c3c([nH]c12)c(Cl)cc1c(=O)c2ccccc2c(=O)c13,inactive,inactive,inactive,inactive,inactive,–,inactive,inactive,–,–,–,–,–,–
Brc1cccc(-c2ccccc2)c1,inactive,inactive,inactive,inactive,inactive,–,inactive,inactive,12.7 µM (active),–,–,–,–,–
O=C(NC(=O)c1c(F)cccc1F)Nc1ccc(Oc2ccc(C(F)(F)F)cc2Cl)cc1F,inactive,inactive,inactive,inactive,inactive,–,34.7 µM (active),–,inactive,–,–,–,–,–
CC[C@]1(O)CC[C@H]2[C@@H]3CCC4=CCCC[C@@H]4[C@H]3CC[C@@]21C,inactive,inactive,inactive,inactive,12.3 µM (active),–,inactive,–,–,–,–,–,–,–
